# ± gives the standard deviation.
# Experiments:
# Settings in all cases: modulator concentration 10 µM
# [1] = system: RAW-Dual (murine macrophage reporter line); assay: NF-kB reporter (SEAP) activity fold change vs agonist alone; higher = enhanced NF-kB activity
# Summary of the method: (§1)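 RAW-Dual murine macrophage reporter cells were plated at 50 000 per well in 384-well plates, pin-transferred compound to 10 μM final, and pre-incubated for 1 hour at 37 °C before a PRR agonist was added and the cells incubated overnight. NF-κB activity was read from supernatant SEAP with QUANTI-Blue at 620 nm absorbance, and IRF activity from Lucia luciferase with QUANTI-Luc by luminescence. Each signal was expressed as fold change by dividing by the mean agonist-only control on the same plate. Two replicate plates were averaged, with errors obtained by propagation.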
# [2] = system: RAW-Dual (murine macrophage reporter line); assay: IRF reporter (Lucia luciferase) activity fold change vs agonist alone; higher = enhanced IRF activity
# Summary of the method: as §1
# [3] = system: RAW-Dual (murine macrophage reporter line); assay: viability score (confluency relative to resting cells, overnight) (fraction); higher = more viable, active = viable (0.7 or more)
# Summary of the method: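 RAW-Dual macrophages in 384-well plates were exposed overnight to compound at 10 μM final. Confluency was imaged with IncuCyte, and two confluency masks were generated with IncuCyte software over all imaged wells. The viability score is confluency expressed relative to resting cells. Compounds were called viable if both masks exceeded 70% of resting cells.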
# [4] = agonist: CpG ODN 1826 0.5 ug/mL
Compound,"NF-kB reporter [1, 4]",NF-kB reporter ([1]; agonist: LPS 0.1 ug/mL),NF-kB reporter ([1]; agonist: MPLA […]),IRF reporter ([2]; agonist: 3'3'-cGAMP 10 ug/mL),IRF reporter ([2]; agonist: LPS 0.1 ug/mL),IRF reporter ([2]; agonist: MPLA […]),viability score [3]
COc1ccc2[nH]c(S(=O)Cc3ncc(C)c(OC)c3C)nc2n1 (centres undefined) [Prestw-1351],0.872 ± 0.15,1.15 ± 0.16,0.994 ± 0.11,0.819 ± 0.029,1.11 ± 0.14,1.24 ± 0.13,0.974 (active)
O=c1[nH]nc(Br)c(=O)[nH]1,1.04 ± 0.082,1.1 ± 0.09,0.969 ± 0.04,0.993 ± 0.11,1.03 ± 0.057,1.02 ± 0.086,0.992 (active)
Cc1ccc(COc2cccc(C=C3SC(=S)NC3=O)c2)cc1,0.611 ± 0.06,0.803 ± 0.13,0.992 ± 0.088,0.793 ± 0.08,1.18 ± 0.069,1.3 ± 0.11,1.02 (active)
Cc1n[nH]c(C)c1CCC(=O)NC1CCC(F)(F)CC1,0.921 ± 0.068,1.04 ± 0.12,0.879 ± 0.048,0.955 ± 0.062,1.18 ± 0.094,1.03 ± 0.28,1.02 (active)
O=C1C(=Cc2ccccc2)SC(=S)N1CO,0.546 ± 0.053,0.757 ± 0.058,0.725 ± 0.08,0.741 ± 0.073,1.03 ± 0.16,1.15 ± 0.32,0.968 (active)
O=C(NCc1cccc(Cl)c1)c1cnc2n(c1=O)CCS2,1.03 ± 0.11,1.02 ± 0.1,0.974 ± 0.054,0.976 ± 0.035,1.04 ± 0.054,1.09 ± 0.19,0.999 (active)
CC(=O)OC1=C(O)C=CC2C(C)=CC(=O)OC12 (centres undefined),0.954 ± 0.12,0.823 ± 0.079,1.04 ± 0.1,0.986 ± 0.034,1.3 ± 0.19,1.47 ± 0.3,1.01 (active)
Cc1ccc(C(=O)N2N=C(c3ccncc3)CC2(O)C(F)(F)F)cc1 (centres undefined),0.764 ± 0.062,0.831 ± 0.12,0.985 ± 0.097,0.86 ± 0.043,1.26 ± 0.081,1.29 ± 0.14,1.01 (active)
Cn1cnc2c(F)c(Nc3ccc(Br)cc3Cl)c(C(=O)NOCCO)cc21,0.288 ± 0.015,0.124 ± 0.0099,0.183 ± 0.013,0.852 ± 0.061,3.68 ± 0.24,2.42 ± 0.19,0.684 (inactive)
CNC(=O)[C@H](Cc1c[nH]c2ccccc12)NC(=O)[C@@H](CC(=O)NO)CC(C)C,1.1 ± 0.26,1.33 ± 0.074,1.07 ± 0.074,0.88 ± 0.035,1.07 ± 0.12,1.12 ± 0.12,0.995 (active)
CC(=O)Oc1cc(C(F)(F)F)ccc1C(=O)O,0.977 ± 0.13,1.05 ± 0.19,0.91 ± 0.053,0.976 ± 0.03,1.32 ± 0.32,1.21 ± 0.23,1 (active)
CS(=O)(=O)N(CC(=O)NCC1CCCO1)c1ccc(Cl)c(C(F)(F)F)c1 (centres undefined),0.751 ± 0.071,0.821 ± 0.039,1.01 ± 0.09,0.993 ± 0.046,1.35 ± 0.095,1.52 ± 0.15,0.998 (active)
COC(CNC(=O)c1cccc(Br)c1)c1ccccc1C (centres undefined),0.649 ± 0.056,0.999 ± 0.097,0.873 ± 0.04,0.832 ± 0.032,0.96 ± 0.1,0.901 ± 0.21,1 (active)
CCCN(CCC)CCc1cccc2c1CC(=O)N2.Cl,0.998 ± 0.079,0.945 ± 0.046,1.03 ± 0.074,0.926 ± 0.071,0.925 ± 0.037,0.912 ± 0.083,0.997 (active)
CC1(C)OC(=O)C(=Cc2ccc(I)o2)C(=O)O1,0.595 ± 0.069,1.01 ± 0.069,0.887 ± 0.17,0.589 ± 0.049,1.02 ± 0.18,0.877 ± 0.26,1.01 (active)
O=C(Nc1ccccn1)NC1CCS(=O)(=O)C1 (centres undefined),0.659 ± 0.37,0.918 ± 0.22,0.748 ± 0.14,0.881 ± 0.12,1.34 ± 0.085,1.23 ± 0.23,0.948 (active)
Cn1nc(-c2ccc(F)cc2)cc1C(=O)NCC1(CO)CC1,0.865 ± 0.037,1.04 ± 0.1,1.03 ± 0.056,1.03 ± 0.049,1.09 ± 0.32,1.23 ± 0.33,1.02 (active)
CC(=O)c1ccc(Nc2ncnc(Nc3ccc(C(C)=O)cc3)c2[N+](=O)[O-])cc1,1.04 ± 0.1,1.09 ± 0.076,0.939 ± 0.045,1.01 ± 0.091,1.06 ± 0.052,0.994 ± 0.076,0.991 (active)
Cc1cccc(NC(=O)C(=Cc2ccco2)NC(=O)c2ccccc2I)c1,1.06 ± 0.087,1.06 ± 0.081,1.01 ± 0.072,0.953 ± 0.076,1.15 ± 0.099,1.11 ± 0.15,1.01 (active)
O=C1C(CCC(O)c2ccc(F)cc2)C(c2ccc(O)cc2)N1c1ccc(F)cc1 (centres undefined),1.09 ± 0.085,0.898 ± 0.16,1.04 ± 0.098,0.942 ± 0.034,1.16 ± 0.2,1.18 ± 0.25,1.01 (active)
COC(=O)C1=C(C)N(c2ccc(Br)cc2)C(=O)C1=Cc1ccc(O)cc1,1.12 ± 0.088,0.956 ± 0.1,0.93 ± 0.057,0.468 ± 0.035,1.31 ± 0.16,1.05 ± 0.065,1.01 (active)
Cc1ccc(C(=O)c2cc(O)c(O)c([N+](=O)[O-])c2)cc1,0.889 ± 0.078,1.09 ± 0.056,1.07 ± 0.049,0.871 ± 0.048,0.917 ± 0.081,0.946 ± 0.075,0.995 (active)
CCCCOc1cc(C(=O)NCCN(CC)CC)c2ccccc2n1.Cl,0.759 ± 0.17,1.04 ± 0.18,1.04 ± 0.067,0.776 ± 0.039,1.41 ± 0.41,1.82 ± 0.14,0.93 (active)
CC(Nc1ccc(N)cc1)=C1C(=O)c2ccccc2C1=O,0.913 ± 0.083,0.855 ± 0.043,1.01 ± 0.09,0.888 ± 0.059,1.49 ± 0.1,1.68 ± 0.15,1 (active)
CN1CCN(CC(=O)N2c3ccccc3C(=O)Nc3cccnc32)CC1.Cl.Cl,1.49 ± 0.35,1.03 ± 0.1,1.15 ± 0.077,0.96 ± 0.036,1.08 ± 0.12,1.06 ± 0.15,0.984 (active)
O=c1ccc(-c2ccncc2)nn1CC1CCN(CC(F)(F)F)CC1,0.924 ± 0.046,0.973 ± 0.077,0.955 ± 0.051,0.858 ± 0.043,0.884 ± 0.07,0.832 ± 0.17,0.964 (active)
Cc1nc(NC(=O)N2CCC[C@H]2C(N)=O)sc1-c1ccnc(C(C)(C)C(F)(F)F)c1,0.626 ± 0.034,0.894 ± 0.072,1.6 ± 0.66,0.916 ± 0.066,1.18 ± 0.24,1.32 ± 0.33,1.02 (active)
